From PubChem
The full list was thinned out, with hits kept by preference.
Chlamy TAG: inducers of TAG accumulation in Chlamydomonas, primary screen, qHTS, Chlamydomonas reinhardtii. Nile Red fluorescence, 72 h. calls only at 10 µM (by protocol). hit rate 0.84% among 44,000. AID 1159537, 2015; call rule not given here;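 also: hits raise Nile Red signal meaning more stored TAG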
Starred values were filed as active, the others as inactive; i = inactive; + = active, no number.

SMILES | Chlamy TAG
O=C(Nc1ccccc1C(=O)NCc1cccnc1)c1ccc(F)cc1 | i
Cc1cc(C)c(S(=O)(=O)Nc2ccc(Cl)cc2)c(C)c1 | i
Cc1cc(Br)ccc1OCCCN1CCCC1 | i
c1ccc2c(c1)CCN(Cc1ccc3c(c1)OCO3)C2 | +
Nc1cc(Oc2cncc(Cl)c2)cc([N+](=O)[O-])c1 | i
COc1ccc(S(=O)(=O)N(CC(=O)NC(C)C)c2cc(C)cc(C)c2)cc1OC | +
COc1ccc(C2C(C(C)=O)=C(O)C(=O)N2c2cccc(Br)c2)cc1 (configuration not stated) | i
CN1CCN(CCOc2ccc(C(C)(C)c3ccccc3)cc2)CC1 | +
C=CCNC(=O)c1c(NC(=O)c2ccc([N+](=O)[O-])cc2)sc2c1CCCC2 | i
COc1ccc(CN2CCN(c3ncnc4sc5c(c34)CCCC5)CC2)cc1 | +
Cc1ccc(C(=O)c2ccc(N3CCN(C(=O)c4cccs4)CC3)c(F)c2)cc1C | i
CCOc1ccc(NC(=O)C(C)N2C(=O)c3cccc([N+](=O)[O-])c3C2=O)cc1 (configuration not stated) | i
Cc1cc(C)c(C)c(OCC(=O)NCCN2CCOCC2)c1 | i
CCOc1c(Cl)cc(C(=O)Nc2cccc([N+](=O)[O-])c2)cc1Cl | +
COc1ccc(CN2CCCCC2C)c(C)c1C (configuration not stated) | i
Cc1ccc(S(=O)(=O)Nc2ccc(Cc3ccncc3)cc2)cc1 | i
C=CCc1ccccc1OCC(O)CN1CCC(C)CC1 (configuration not stated) | i
Cc1cc(Cl)c(OCCOCCn2ccnc2)c(Br)c1 | i
N#CC1=C(N)OC2=C(C(=O)CC(c3ccccc3)C2)C1c1cccc(Cl)c1Cl (configuration not stated) | i
COc1ccc(C(=O)Nc2cccc(-c3nnc(-c4ccccc4)o3)c2)cc1 | i
O=C(Nc1ccc(F)c(F)c1)c1ccc2c(c1)OCO2 | i
Cc1ccc(C2C(=C(O)c3ccc(OC(C)C)cc3)C(=O)C(=O)N2Cc2cccnc2)o1 (configuration not stated) | i
Cc1ccc(CN(C)C2CCN(C)CC2)s1 | +
Brc1ccccc1OCCCCN1CCCCC1 | i
COc1ccc(NC(=O)CCC2CCCCC2)c([N+](=O)[O-])c1 | +
SMILES | Chlamy TAG
Cc1cc(Br)cc(C)c1NC(=O)c1ccc(S(=O)(=O)N(C)C)cc1 | i
O=C(NC1CCCCCCC1)c1ccccc1 | i
Cc1ccccc1OCCCCN1CCOCC1 | +
Cc1ccc(CN(CC(=O)Nc2c(C)cccc2C)S(=O)(=O)c2ccc(C)cc2)cc1 | i
CCOc1ccc(N(C(C)C(=O)NCc2ccccc2OC)S(C)(=O)=O)cc1 (configuration not stated) | i
O=C(NCCNc1c(Cl)cccc1[N+](=O)[O-])c1ccc(F)cc1 | i
CC(CC(=O)NCc1ccc2c(c1)OCO2)c1ccccc1 (configuration not stated) | i
CC(CNC(=O)c1ccc(C(C)(C)C)cc1)CN(C)C (configuration not stated) | +
O=C(CN(C1CCCCC1)S(=O)(=O)c1ccc(F)cc1)N1CCOCC1 | i
CSc1ccc(CN2CCSCC2)cc1 | +
COc1cccc(C(=O)Nc2ccc3oc(-c4ccc(F)cc4)nc3c2)c1 | i
NC(=O)c1cc(-c2ccccc2)sc1N | i
COc1cc(OC)c(OC)cc1CN1CCC(N2CCN(c3ccccc3OC)CC2)CC1 | i
Cc1nnc(SCC(=O)c2ccc(-c3ccccc3)cc2)n1C | i
COc1ccc2nc(NC(=O)COc3ccc(C)cc3)sc2c1 | i
Cc1ccccc1CN1CCN(Cc2ccco2)CC1 | i
O=C(Cc1ccccc1)NCc1cccc(CNC(=O)Cc2ccccc2)c1 | i
NS(=O)(=O)c1cccc(C(=O)Nc2ccccc2[N+](=O)[O-])c1 | i
COc1ccc(CN2CCN(c3ccccc3Cl)CC2)c(OC)c1OC | i
O=C(Nc1ccc2nc(-c3ccccn3)c(-c3ccccn3)nc2c1)N1CCCC1 | i
COc1ccc(C(=O)Nc2cccc(Cl)c2)cc1Br | i
CCc1ccc(CN2CCCC(CO)C2)cc1 (configuration not stated) | i
NC(=O)C1CCN(C2CC(=O)N(c3ccc(F)cc3)C2=O)CC1 (configuration not stated) | i
Cc1cc(Br)ccc1OCCCN1CCN(C)CC1 | +
CC(=O)C1=C(C)NC(SCC(=O)c2ccc(-c3ccccc3)cc2)=C(C#N)C1c1ccco1 (configuration not stated) | i
SMILES | Chlamy TAG
CN1CCC(N(C)Cc2cccc([N+](=O)[O-])c2)CC1 | i
Cc1ccc(CN(c2ccc(C(=O)NCc3ccco3)cc2)S(C)(=O)=O)cc1 | i
Cc1sc(NC(=O)c2cccs2)c(C(=O)O)c1C | +
Cc1cc(Br)ccc1OCCCCN1CCCC1 | +
Cc1cccc(C(=O)Nc2ccc(C)cc2NC(=O)c2cccc(C)c2)c1 | i
COc1cc(C(=O)Nc2cccc(F)c2)c([N+](=O)[O-])cc1OC | i
O=[N+]([O-])c1ccc(N2CCN(Cc3ccccc3)CC2)nc1 | i
Cc1ccc(OCCCCN2CCCC2)c(C)c1 | +
Cc1cc2nc(-c3ccc(NC(=O)c4ccccc4)cc3O)oc2cc1C | i
Cc1nc(SCC(=O)c2ccc(O)c(O)c2)c(C#N)c(CC(C)C)c1C(N)=O | i
CN(CCO)C12CC3CC(CC(C3)C1)C2 | i
C=CCc1cc(Cl)ccc1OCCN1CCN(C)CC1 | +
Cc1ccc(C(=O)N2CCN(c3ccc(Cl)cc3[N+](=O)[O-])CC2C)cc1 (configuration not stated) | i
C=CCNC(=O)CN(c1ccc(C)c(Cl)c1)S(C)(=O)=O | i
C=CCc1cc(OC)ccc1OCCCCn1ccnc1 | i
O=C(Nc1nc2ccc(Cl)cc2s1)c1ccc(S(=O)(=O)N2CCOCC2)cc1 | i
CC1CN(CC(O)COCc2ccc(Cl)cc2)CC(C)O1 (configuration not stated) | i
CCN(CC)c1ccc(NC(=O)COc2ccccc2OC)cc1 | i
Cc1cc(C(C)(C)C)ccc1OCCCN1CCN(C)CC1 | i
CN1CCN(Cc2cccc(OCc3ccccc3)c2)CC1 | i
Cc1cccc(-c2noc(COc3ccc(Br)cc3)n2)c1 | +
Cc1ccc(S(=O)(=O)n2ccc(C)n2)cc1 | i
CCCOc1ccc(S(=O)(=O)NCc2ccco2)cc1 | i
Cc1ccsc1/C=C(\C#N)c1nc(-c2ccc([N+](=O)[O-])cc2)cs1 | +
CC(=O)c1ccc(N2C(=O)CC(N3CCN(c4ccccn4)CC3)C2=O)cc1 (configuration not stated) | i
SMILES | Chlamy TAG
Cc1ccc(OCCOCCN2CCN(C)CC2)c(I)c1 | +
COc1ccccc1C(=O)NCCN1CCOCC1 | i
CNCC(=O)NCC12CC3CC(CC(C3)C1)C2 | i
O=C(c1ccc2c(c1)OCO2)N1CCN(Cc2ccccc2)CC1 | i
O=C1CCC(=O)N1c1ccc(-c2ccc(N3C(=O)CCC3=O)cc2)cc1 | i
COc1ccc(S(=O)(=O)N2CCN(Cc3ccc([N+](=O)[O-])cc3)CC2)cc1 | i
CC(=O)Nc1ccc(S(=O)(=O)N2CCN(C3CC4CCC3C4)CC2)cc1 (configuration not stated) | i
c1ccc(OCCCN2CCCCC2)cc1 | i
CCCCN(C)C1CCN(Cc2ccccc2)CC1 | i
CC(C)=CCC[C@H](C)CCN1CCN(C)CC1 | +
O=C(Nc1ccc(Br)cc1C(=O)O)c1ccccc1F | i
